Laboratory results taken from PMC11995724, “Antibiotic target discovery by integrated phenotypic and activity-based profiling of electrophilic fragments” (Cell chemical biology, 2025).
The campaign covered roughly 3,200 compounds. About 110 (3.4%) showed an effect of 50% or more. For the sample, strong results were picked, then their nearest neighbours and some compounds at random.

These compounds were tested on T1, V. cholerae SAD30. Conditions: relative growth, OD600, LB; 25 µM; inhibitor.
T1 construct: SAD30
Set-up: species or system S. aureus MSSA476 (TSB) or V. cholerae SAD30 (LB); 384-well bacterial growth screen at 25 uM, OD600 relative to DMSO control

Row | SMILES | % of control remaining [%]
1 | C=CC(=O)N1CCOCC1c1cc(F)cc(F)c1 (centres unmarked) [2-O16, 1-[3-(3,5-difluorophenyl)morpholin-4-yl]prop-2-en-1-one] | 92.203
2 | Cc1cccc(CC(=O)CCl)c1 [10-I19, 1-chloro-3-(3-methylphenyl)propan-2-one] | 92.7333
3 | C=CC(=O)NCCn1nc(C)cc1C [3-M13, N-[2-(3,5-dimethyl-1H-pyrazol-1-yl)ethyl]prop-2-enamide] | 97.7357
4 | CC(NC(=O)C(C#N)=Cc1ccco1)c1cccc(-n2cccn2)c1 (centres unmarked) [9-J04, 2-cyano-3-(furan-2-yl)-N-{1-[3-(1H-pyrazol-1-yl)phenyl]ethyl}prop-2-enamide] | 81.5092
5 | Cc1cc(C(=O)CCl)c(C)n1-c1ccc(Cl)c(Cl)c1 [10-D18, 2-chloro-1-[1-(3,4-dichlorophenyl)-2,5-dimethyl-1H-pyrrol-3-yl]ethan-1-one] | 108.475
6 | C=CC(=O)Nc1cc(NC(=O)C2CCC2)ccc1F [2-E10, N-[4-fluoro-3-(prop-2-enamido)phenyl]cyclobutanecarboxamide] | 92.0486
7 | N#CC(=Cc1cc2ccccc2o1)C(=O)NCc1ccco1 [9-O08, 3-(1-benzofuran-2-yl)-2-cyano-N-[(furan-2-yl)methyl]prop-2-enamide] | 80.4215
8 | O=C(CCl)Nc1ccccc1F [4-M16, 2-chloro-N-(2-fluorophenyl)acetamide] | 98.3394
9 | CC(C)Cn1c(N)c(C(=O)CCl)c(=O)[nH]c1=O [10-F08, 6-amino-5-(2-chloroacetyl)-1-(2-methylpropyl)-1,2,3,4-tetrahydropyrimidine-2,4-dione] | 101.305
10 | Cc1cc(C(=O)CCl)c(F)cc1F [10-O03, 2-chloro-1-(2,4-difluoro-5-methylphenyl)ethan-1-one] | 34.9114
11 | CC(Cl)C(=O)Nc1cc(C(F)(F)F)ccc1Cl (centres unmarked) [4-N15, 2-chloro-N-[2-chloro-5-(trifluoromethyl)phenyl]propanamide] | 99.8922
12 | Cc1coc(C)c1C(=O)CCl [10-M11, 2-chloro-1-(2,4-dimethylfuran-3-yl)ethan-1-one] | 109.41
13 | O=C1C=CC(=O)N1CCc1ccc(F)cc1 [10-C21, 1-[2-(4-fluorophenyl)ethyl]-2,5-dihydro-1H-pyrrole-2,5-dione] | 34.7555
14 | O=C(CCl)c1cc(Cl)ccc1Cl [10-E16, 2-chloro-1-(2,5-dichlorophenyl)ethan-1-one] | 49.5617
